According to article PMC4336329 (PLoS ONE, 2015):
About 2,200 (0.71%) of roughly 310,000 compounds showed an effect of 50% or more. The effect is printed as a negative number. This excerpt belongs to a sample that is enriched for strong results.

Biological target: human ether-à-go-go-related gene (hERG) potassium channel (human, UniProt Q12809)
Assay: primary screen, population patch clamp on CHO cells stably expressing hERG; higher = less effect of the substance

Sequence of human ether-à-go-go-related gene (hERG) potassium channel (Q12809 whole entry, looked up): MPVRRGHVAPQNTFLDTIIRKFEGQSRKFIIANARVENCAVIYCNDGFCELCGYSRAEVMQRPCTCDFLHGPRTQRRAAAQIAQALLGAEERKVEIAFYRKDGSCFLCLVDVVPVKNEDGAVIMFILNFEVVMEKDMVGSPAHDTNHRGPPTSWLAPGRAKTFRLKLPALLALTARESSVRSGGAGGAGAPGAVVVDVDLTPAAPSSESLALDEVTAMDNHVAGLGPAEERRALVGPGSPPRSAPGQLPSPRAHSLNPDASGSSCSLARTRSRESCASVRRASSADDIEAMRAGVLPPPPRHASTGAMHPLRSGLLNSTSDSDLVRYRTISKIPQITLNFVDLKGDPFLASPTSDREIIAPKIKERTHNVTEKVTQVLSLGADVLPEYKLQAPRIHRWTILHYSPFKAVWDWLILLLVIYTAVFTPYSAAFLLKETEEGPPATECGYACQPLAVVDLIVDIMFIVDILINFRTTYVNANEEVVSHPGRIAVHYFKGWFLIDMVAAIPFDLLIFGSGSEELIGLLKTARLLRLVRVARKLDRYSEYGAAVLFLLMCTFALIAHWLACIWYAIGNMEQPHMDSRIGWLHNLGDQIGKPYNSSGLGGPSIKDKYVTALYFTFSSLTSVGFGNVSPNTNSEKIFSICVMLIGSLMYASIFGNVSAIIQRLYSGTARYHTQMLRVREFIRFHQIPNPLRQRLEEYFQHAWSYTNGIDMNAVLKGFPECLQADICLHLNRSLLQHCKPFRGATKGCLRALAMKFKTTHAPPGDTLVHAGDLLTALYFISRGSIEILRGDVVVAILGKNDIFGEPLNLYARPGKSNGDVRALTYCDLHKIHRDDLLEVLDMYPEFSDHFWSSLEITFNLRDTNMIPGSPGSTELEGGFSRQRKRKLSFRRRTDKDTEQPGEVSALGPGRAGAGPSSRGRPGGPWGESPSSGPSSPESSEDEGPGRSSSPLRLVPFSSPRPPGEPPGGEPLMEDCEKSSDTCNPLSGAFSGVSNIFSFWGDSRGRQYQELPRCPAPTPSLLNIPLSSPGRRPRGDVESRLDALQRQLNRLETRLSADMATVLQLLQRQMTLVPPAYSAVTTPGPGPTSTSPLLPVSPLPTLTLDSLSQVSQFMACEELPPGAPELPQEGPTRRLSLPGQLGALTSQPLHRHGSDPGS

| SMILES | hERG current change (%, negative = inhibition) at 1uM |
| --- | --- |
| CCOC(=O)N1CCC(N2CCCC(C(=O)c3cc(F)ccc3OC)C2)CC1 (centres unmarked) | -52.2% |
| O=C(NCc1ccc(Cl)cc1)c1noc2c1CCCCC2 | -6.49% |
| Cc1ccnc(SCc2ccc([N+](=O)[O-])cc2)n1 | -1.04% |
| O=C(/C=C/c1cccc(F)c1)NC1CCN(Cc2ccccc2)CC1 | -51.4% |
| N=c1c(C(=O)NCC2CCCO2)cc2c(=O)n3ccccc3nc2n1Cc1ccco1 (centres unmarked) | -83.1% |
| O=C(CCc1nnc(CCc2ccccc2)o1)NC(c1cccnc1)C(F)(F)F (centres unmarked) | -0.569% |
| Cn1c(=O)cc(SCC(=O)N2CCCC2)c2ccccc21 | 9.79% |
| CC1CCN(CCCNC(=O)c2cc3sccc3n2C)CC1 | -23.6% |
| Cc1cc(C(=O)N2CCCC(N3CCN(c4cccc(Cl)c4)CC3)C2)no1 (centres unmarked) | 10.5% |
| COC(=O)c1ccc(CN2CCC(Oc3ccc(C(=O)N4CCCCC4)cc3)CC2)cc1 | -11.3% |
| O=C(Nc1ccncc1)C1COc2ccccc2O1 (centres unmarked) | 1.88% |
| COc1cccc(C(=O)NCCCN2CCN(CCCNC(=O)c3cccc(OC)c3)CC2)c1 | -65.2% |
| O=C(CN1CCOCC1)Nc1ncc(Br)cc1Br | 4.34% |
| Cc1ccc(C(=O)Nc2ccc(OCc3ccccc3)cc2)cc1[N+](=O)[O-] | 2% |
| COc1ccc(C(F)(F)F)cc1NC(=O)c1nc2nc(C)cc(C(F)F)n2n1 | 17.2% |
| COc1ccc(CCN2CC(C(=O)N(C)CCOc3ccccc3)CCC2=O)cc1 (centres unmarked) | -34.3% |
| COc1ccc(CCN(Cc2cc3ccc(C)cc3[nH]c2=O)C(C)=O)cc1OC | -26.6% |
| OCC1(CCc2ccccc2)CCN(Cc2ccccc2Cl)CC1 | -54.6% |
| Cc1cc(CN2CCCC(CNC(=O)c3ccc(F)cc3)C2)cc(C)c1O (centres unmarked) | -14.5% |
| Cn1c(NCCc2ccccc2)cc(=O)n(C)c1=O | 11.8% |
| CCOC(=O)c1[nH]c2ccc(OCC)cc2c1NC(=O)CN1CCN(c2ccccc2)CC1 | 15.9% |
| Cc1cc(C)nc(SCc2nnc(SCc3ccc([N+](=O)[O-])cc3)n2Cc2ccco2)n1 | -57.5% |

| SMILES | hERG current change (%, negative = inhibition) at 1uM |
| --- | --- |
| COc1ccc(OCC(=O)Nc2ccc(N3CCN(C(=O)c4ccccc4)CC3)c(Cl)c2)cc1 | 9.86% |
| OCC1(CCOc2ccccc2)CCN(Cc2ccncc2)CC1 | -0.954% |
| O=C(CSc1nc2c(sc3ccccc32)c(=O)n1CCCN1CCCC1)NCc1ccco1 | -70.1% |
| Cc1ccccc1C(=O)c1cccn1CC(=O)NCCCN1CCCCC1 | 0.894% |
| Cc1ccc(S(=O)(=O)N2CCOCC2)cc1C(=O)N1CCC(Cc2ccccc2)CC1 | 11.2% |
| N=c1c(C(=O)NCc2ccco2)cc2c(=O)n3ccccc3nc2n1Cc1ccc(Cl)cc1 | -55.7% |
| COc1ccc(CN2CCCC(C(=O)c3ccc(Cl)cc3)C2)cc1Cn1cncn1 (centres unmarked) | -59.9% |
| O=C(NN1C(=O)c2ccccc2NC1c1ccc([N+](=O)[O-])o1)c1ccc(Br)cc1 (centres unmarked) | -27.2% |
| COc1cccc(CNC(=O)Cc2nc3nc(C)cc(C)n3n2)c1 | 14.5% |
| CCCCc1nc(Cl)c(C#N)c2c1CCCC2 | 5.82% |
| CCOc1cc2[nH]c(=S)n(Cc3ccc(C)o3)c(=O)c2cc1OCC | -3.56% |
| COc1ccccc1N1CCN(CCCNC(=O)Nc2ccccc2)CC1 | -28.8% |
| CCOc1ccc(NC(=O)CN2CCN(CC(=O)Nc3ccc(OC)cc3OC)CC2)cc1 | -58.2% |
| CC(=O)Nc1cccc(C(=O)OCC(=O)NC(C)c2ccc(F)cc2)c1 (centres unmarked) | 16.1% |
| COc1ccc(NC(=O)c2ccc(-n3cccn3)nc2)c(OC)c1 | 17.4% |
| Cc1ccc(OCc2cc(C(=O)NCC(C)(C)N3CCOCC3)no2)cc1C | 4.83% |
| COc1ccc(/[N+]([O-])=C/c2ccoc2)cc1 | 14% |
| Cc1cc(Br)ccc1OCCCCN1CCCCC1.O=C(O)C(=O)O | -66.6% |
| BrCC1C[n+]2c(SCc3ccccc3)nc3sc4c(c3c2O1)CCCC4.[Br-] (centres unmarked) | 10.3% |
| CCN(CC)CCN1C(=O)c2ccccc2NC1c1ccc(C)cc1 (centres unmarked) | -48.3% |
| COc1cc(O)oc1C=Nc1ccc(Cl)cc1 | 10.9% |
| CC(C)CNc1c2c(nc3ccccc13)CCC2.Cl | -33.5% |

| SMILES | hERG current change (%, negative = inhibition) at 1uM |
| --- | --- |
| O=C(C[n+]1cn(C(F)F)c2ccccc21)c1ccc(Br)cc1.[Br-] | 3.52% |
| COc1ccc(NC(=O)NCCN2CCc3ccccc3C2)cc1 | -1.55% |
| Fc1ccc(-c2[nH]ncc2CN2CCN(c3ccc(F)cc3)CC2)cc1 | -0.0709% |
| CCC1=Nc2ccccc2NC2=C1C(=O)CCC2.Cl | -18.7% |
| COc1ccc(NC(=O)C(c2ccccc2)N(C)C(=O)c2ccc(=O)[nH]c2)cc1 (centres unmarked) | 16.6% |
| CCNC(=S)NC1CC2CCCC(C1)N2Cc1ccc(C)cc1 (centres unmarked) | -12.3% |
| Cc1ccc(-c2csc3nc(C(C)C)oc(=O)c23)c(C)c1 | 13.5% |
| CN(C)c1ccc(/C=C(\NC(=O)c2ccccc2)C(=O)NCc2ccncc2)cc1 | 4.78% |
| CCc1ccc2[nH]c(=O)c(CN(CCN(CC)CC)C(=O)Nc3ccccc3OC)cc2c1 | -50.7% |
| Cc1ccc(C2CCN(C(=O)Nc3ccccc3)C2)cc1 (centres unmarked) | 11.5% |
| O=C(OCc1cccc(Cl)c1)c1cc([N+](=O)[O-])ccc1N1CCOCC1 | -5.04% |
| O=C(O)c1ccccc1C(=O)O | 4.51% |
| CC1CCCCN1C(=O)c1ccc(COc2ccc([N+](=O)[O-])cc2)o1 (centres unmarked) | -18.9% |
| CC(CNC(=O)c1ccc(C#N)cc1)NC(=O)c1ccc(C#N)cc1 (centres unmarked) | -81.9% |
| Cc1nc(C)n(CC(O)COc2ccc3ccccc3c2)n1 (centres unmarked) | -0.527% |
| COCc1ccc(C(=O)N(C)CC2CCCN(CCc3ccccc3F)C2)o1 (centres unmarked) | -11.7% |
| CC1=CC2=NC(=O)CC(C)(C(=O)N(CC(=O)NC(C)(C)C)Cc3cccs3)N2C=C1 (centres unmarked) | -2.79% |
| CC1=C(C(=O)Nc2ccccc2F)C(c2ccsc2)C2=C(CC(C)(C)CC2=O)N1 (centres unmarked) | 1.33% |
| COc1cc(Cl)c(CN2CCCC(CO)(Cc3ccccc3)C2)cc1OC (centres unmarked) | -2.72% |
| CN1/C(=C\C(=O)c2ccco2)C(C)(C)c2ccccc21 | 4.59% |
| COc1ccc(C(CCN2CCCC2)c2c(O)cc(OC)cc2OC)cc1 (centres unmarked) | -21.1% |
| S=C(Nc1ccc(Cl)cc1Cl)N1CCN(c2ccccn2)CC1 | 12.7% |

| SMILES | hERG current change (%, negative = inhibition) at 1uM |
| --- | --- |
| CC(NC(=O)c1cc(S(=O)(=O)N(C)C)ccc1Cl)c1ccc(-n2ccnc2)cc1 (centres unmarked) | -55.3% |
| CC(C)CCN1CCN(CC(c2ccccc2)c2ccccc2)CC1CCO (centres unmarked) | -81.9% |
| COc1cc(SC)ccc1C(=O)OCC(=O)NC1CCCC1 | 9.49% |
| COc1cccc(CN2CCC(n3nccc3NC(=O)CCCc3ccccc3)CC2)c1O | -55.4% |
| NC(=O)c1oc2ccccc2c1NC(=O)c1ccc(F)cc1 | 11.1% |
| CC(C(=O)NC(N)=O)N1C(=O)NC(c2ccccc2)(c2ccccc2)C1=O (centres unmarked) | -0.156% |
| CCOC(=O)C1(CCOc2ccccc2)CCN(Cc2ccc(F)c(OC)c2)CC1 | 5.6% |
| COc1cn(-c2ccccc2)nc1C(=O)Nc1ccc(C)cc1Cl | 11.4% |
| C/C(N)=C(\C#N)C(=O)NCc1ccccn1 | 10.9% |
| CSCC(=O)N1CCCC(N2CCN(c3ccc(F)cc3)CC2)C1 (centres unmarked) | 0.918% |
| CC(=O)Nc1cccc(OCc2c(F)cccc2Cl)c1 | 4.98% |
| Cc1ccc2nc(N/N=C/c3ccco3)cc(C)c2c1 | -62.9% |
| COc1ccc(C)cc1NC(=O)CCN1CCN(C/C=C/c2ccccc2)CC1 | -70.9% |
| NC(=O)Nc1ccccc1C(=O)NCCc1ccccc1 | 9.22% |
| O=C(NCCCn1ccnc1)c1ccc(N2CCCCC2)c([N+](=O)[O-])c1 | -54.1% |
| CN1CCNC(=O)C1CC(=O)N1CC=C(c2ccc(F)cc2)CC1 (centres unmarked) | 16.2% |
| COC(=O)c1cc2c(ccn2-c2ccc(F)cc2)n1Cc1ccc(OC)cc1 | 0.901% |
| O=C(NCCn1cccn1)c1ccc(OC2CCN(CCc3ccccc3)CC2)cc1 | -1.71% |
| OCC1(Cc2ccccc2)CCN(C2CCN(c3ccccc3F)CC2)CC1 | -38.5% |
| Cc1ncc(CSc2ccc(Cl)cc2)c(CO)c1O | 12.9% |
